Test results reported in the supplement of paper PMC4894684.
Counter-ions that a name gives are not always drawn. ± gives the standard deviation of the averaged measurements.

Tested on: Toxoplasma gondii RH (in HFF)
Experiment: parasite growth relative to the screen mean (all compounds = 100%); higher = less inhibition of parasite growth
Details: 5 µM; 72 h; oxygen 21 %
In short: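 Library compounds, held as 10 mM DMSO stocks, were pinned to 5 µM final onto confluent human foreskin fibroblasts in 96-well plates. The cells were infected within 2 h with RH β-Gal–GFP Toxoplasma (MOI 1:5), grown 72 h at 21% O2, and assayed for parasite number by CPRG β-Gal using in-plate standard curves. Growth is reported relative to the screen mean, in which all compounds = 100%, averaged over two screens, and CellTiter-Blue checked uninfected host-cell viability.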

Going from `CN(C)CCCSC(=N)N` [Dimaprit dihydrochloride] to `CNC(=C[N+](=O)[O-])NCCSCc1ccc(CN(C)C)o1` [Ranitidine hydrochloride], the parasite growth rises from 73.36 ± 0.62% to 94.7 ± 18%.

`Nc1nc2c(cnn2CCc2ccccc2)c2nc(-c3ccco3)nn12` and `O=C(/C=C/c1ccc(O)c(O)c1)OCCc1ccccc1` [Caffeic acid phenethyl ester] are within error of each other in parasite growth: 100 ± 39% for the first, 105 ± 73% for the second.

Compared with `COc1ccccc1N1CCN(CCCCN2C(=O)c3ccccc3C2=O)CC1` [NAN-190 hydrobromide], `OC(CCCN1CCN(c2ncc(F)cn2)CC1)c1ccc(F)cc1` (stereo not drawn) is lower in parasite growth: 133 ± 11% for the first, 64.6 ± 30% for the second.

`Cc1cccc(C)c1OCC(C)N` (stereo not drawn) [Mexiletine hydrochloride] and `Cc1nc2c(O)cccc2c(=O)[nH]1` are within error of each other in parasite growth: 141.59 ± 0.025% for the first, 122 ± 24% for the second.

`Nc1ncnc2c1ncn2[C@@H]1O[C@H](CO)C[C@H]1O` [Cordycepin] and `O=c1[nH]nc(Sc2ncc([N+](=O)[O-])s2)n1-c1ccc2c(c1)OCCO2` are within error of each other in parasite growth: 122 ± 20% for the first, 130 ± 46% for the second.

`CC1=Nc2ccc(Cl)cc2S(=O)(=O)N1` [Diazoxide] and `Clc1ccc2c(c1)N=C(N1CCNCC1)c1ccccc1N2` [N-Desmethylclozapine] are within error of each other in parasite growth: 77.6 ± 16% for the first, 59.7 ± 2.8% for the second.

First: CCOC(=O)[C@H](CCc1ccccc1)N[C@@H](C)C(=O)N1Cc2cc(OC)c(OC)cc2C[C@H]1C(=O)O [Moexipril hydrochloride]
Second: COc1ccc(CC(=O)NC(/N=C(\NC#N)Nc2cccc3ncccc23)C(C)(C)C)cc1OC (stereo not drawn)
The parasite growth of the first is lower: 63.9 ± 14% for the first, 123 ± 17% for the second.

`c1cc(CN2CCCCC2)cc(OCCCNc2nc3ccccc3s2)c1` [Zolantidine dimaleate] and `O=C(O)COc1ccc(OCCNC[C@H](O)COc2ccccc2)cc1` [ICI 215,001 hydrochloride] are within error of each other in parasite growth: 112 ± 4.6% for the first, 116 ± 14% for the second.

Going from `CN(C)CCCn1cc(C2=C(c3c[nH]c4ccccc34)C(=O)NC2=O)c2ccccc21` to `O=C(COc1cccc2c(=O)[nH]ccc12)c1ccccc1`, the parasite growth rises from < 0% to 92.69 ± 0.78%.

First: O=S(=O)(c1ccccc1)N(CC(F)(F)F)c1ccc(C(O)(C(F)(F)F)C(F)(F)F)cc1
Second: CCN(CC)CCOc1ccc(Cc2ccccc2)cc1 [DPPE fumarate]
The parasite growth of the first is higher: 132 ± 5.8% for the first, 75.7 ± 1.7% for the second.

First: COc1ccc2[nH]c([S+]([O-])Cc3ncc(C)c(OC)c3C)nc2c1 (stereo not drawn) [Omeprazole]
Second: COc1cc2ncnc(Nc3ccc(Cl)cc3F)c2cc1OC
The parasite growth of the first is higher: 178 ± 7.3% for the first, 28.9 ± 13% for the second.

Compared with `CCCn1c(=O)c2[nH]c(-c3ccccc3)nc2n(CCC)c1=O` [1,3-Dipropyl-8-phenylxanthine], `O=C(c1ccc(F)cc1)C1CCN(CCn2c(=S)[nH]c3ccccc3c2=O)CC1` [Altanserin hydrochloride] is higher in parasite growth: 47 ± 7.9% for the first, 135 ± 6.3% for the second.

Compared with `O/N=C/c1ccc(-c2ccc(O)c(F)c2)c(Cl)c1O`, `Oc1ccc(C2CNCCc3c2cc(O)c(O)c3Cl)cc1` (stereo not drawn) [Fenoldopam hydrochloride] is higher in parasite growth: < 0% for the first, 105 ± 14% for the second.

`CC(C)N(CCC(=O)c1ccc2ccccc2c1)Cc1ccccc1` and `CCC(=O)NC1Cc2ccccc2C(c2ccccc2)C1` (stereo not drawn) are within error of each other in parasite growth: 77.6 ± 4.8% for the first, 73.8 ± 18% for the second.

`CC1(C)Oc2ccc(C#N)cc2[C@H](N2CCCC2=O)[C@H]1O` [Cromakalim] and `O=C1CCC(N2C(=O)c3ccccc3C2=O)C(=O)N1` (stereo not drawn) [Thalidomide] are within error of each other in parasite growth: 127 ± 5.1% for the first, 151 ± 46% for the second.

Going from `COc1cccc(NC(=O)/C=C/c2ccc(Cl)cc2)c1` to `O=C(C=Cc1ccccc1)NC(NC(=S)Nc1ccc(Cl)cc1)C(Cl)(Cl)Cl` (stereo not drawn), the parasite growth falls from 136.1 ± 0.67% to 34.8 ± 9.4%.

First: Nc1cc(N2CCCCC2)nc(N)[n+]1[O-] [Minoxidil]
Second: CC(C)NCC(O)c1ccc(O)c(O)c1 (stereo not drawn) [Isoproterenol hydrochloride]
The parasite growth of the first is lower: 111 ± 13% for the first, 172 ± 14% for the second.

`N[C@@H](Cc1cc(-c2ccc(Cl)cc2Cl)cc(CP(=O)(O)O)c1O)C(=O)O` and `Cc1cc(/C(=C/Nc2ccc(Cl)cc2)C(=O)Nc2ccc(Cl)cc2)on1` are within error of each other in parasite growth: 127 ± 26% for the first, 139 ± 40% for the second.

Compared with `COc1ccc(CC(C)NCC(O)c2ccc(O)c(NC=O)c2)cc1` (stereo not drawn) [Formoterol hemifumarate], `Cc1noc(NS(=O)(=O)c2cccc3c(N(C)C)cccc23)c1C` is lower in parasite growth: 126 ± 5.6% for the first, 59.8 ± 11% for the second.
